# Activity calls are given as the source filed them. The calls were made as follows: active = hit-call score of the fitted dose curve at least 0.9, where 1 is the maximum; inactive = score below 0.9.
# Legend:
# CD69, CD69 (gene 969) = assay: BSK_SAg_CD69: BioMAP Diversity Plus: SAg Assay for CD69 Biomarker Activity (AID 2283089); details: primary human HUVEC with PBMC; actives raise or lower the signal;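 as to AC50: cell surface CD69 protein quantified by ELISA with fluorescence detection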
# In short: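 Values derive from bidirectional fitting relative to DMSO vehicle. Cells: umbilical vein endothelium plus peripheral blood mononuclear cells, treated 24 h before fluorescent ELISA for CD69.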
# [1] = read-out: Monocyte Chemoattractant Protein-1 (MCP1), CCL2 (gene 6347); assay: BSK_SAg_MCP1: BioMAP Diversity Plus: SAg Assay for Monocyte Chemoattractant Protein-1 (MCP1) Biomarker Activity (AID 2283090); details: primary human HUVEC with PBMC; actives raise or lower the signal
# In short: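 Values derive from bidirectional fitting of ELISA-measured MCP1 against DMSO controls. Readings were taken 24 h after dosing human vascular endothelial cells co-cultured with peripheral blood mononuclear cells under superantigen stimulation.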
# [2] = read-out: E-selectin (Homo sapiens) (UniProt P16581); assay: BSK_SAg_Eselectin: BioMAP Diversity Plus: SAg Assay for Eselectin Biomarker Activity (AID 2283091); details: primary human HUVEC with PBMC; actives raise or lower the signal
# In short: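 Co-culture: HUVEC + PBMC. Dose compound; 24 h. ELISA for E-selectin. Bidirectional fit vs DMSO.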
# [3] = read-out: Monokine induced gamma interferon (MIG), CXCL9 (gene 4283); assay: BSK_SAg_MIG: BioMAP Diversity Plus: SAg Assay for Monokine induced gamma interferon (MIG) Biomarker Activity (AID 2283092); details: primary human HUVEC with PBMC; actives raise or lower the signal
# In short: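 Values reflect bidirectional fitting of ELISA-measured MIG against DMSO vehicle, taken 24 h after dosing of a co-culture of human umbilical vein endothelial cells and peripheral blood mononuclear cells.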
# [4] = read-out: Interleukin-8 (IL8), CXCL8 (gene 3576); assay: BSK_SAg_IL8: BioMAP Diversity Plus: SAg Assay for Interleukin-8 (IL8) Biomarker Activity (AID 2283094); details: primary human HUVEC with PBMC; actives raise or lower the signal
# In short: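 HUVEC/PBMC co-culture, 24 h post-dose; IL-8 by ELISA. Gain or loss of signal fitted bidirectionally vs DMSO baseline.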
# [5] = BSK_SAg_Proliferation: Cell Proliferation Assessment in the BioMAP Diversity Plus: SAg Assay (AID 2283095); details: primary human HUVEC with PBMC;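 also: relative cell number as total protein by SRB absorbance in sub-confluent culture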
# In short: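 HUVEC/PBMC co-culture, 96-well. TCA-fixed (10%), 0.1% SRB stain, A560 at 96 h. Protein content used as viability readout; bidirectional fitting vs DMSO control.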
# [6] = BSK_SAg_SRB: Viability Assessment in the BioMAP Diversity Plus: SAg Assay (AID 2283096); details: primary human HUVEC with PBMC;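 also: cells read one day after compound addition; hits may be either gain or loss of signal compared with DMSO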
# In short: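 SRB absorbance at 560 nm served as the viability read-out. Cells (HUVEC plus peripheral blood mononuclear cells) were TCA-fixed and stained 24 h post-dosing; activity fitted in both directions against DMSO controls.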
# [7] = BSK_SAg_PBMCCytotoxicity: PBMC Cytotoxicity Assessment in the BioMAP Diversity Plus: SAg Assay (AID 2283093); details: primary human HUVEC with PBMC;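 also: PBMC viability measured as Alamar Blue reduction fluorescence at 546/580 nm; fitted both ways against DMSO so a hit may be loss or gain of signal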;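 as to AC50: PBMC superantigen activated with SEB plus TSST-1 one hour after compound addition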
# In short: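 Alamar Blue reduction (6 h, ex/em 546/580 nm) read after 90 h culture of PBMC pre-dosed 1 h then stimulated with SEB plus TSST-1, 20 ng/mL each. Gain or loss of signal fitted relative to DMSO.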
# E-selectin (Homo sapiens), sequence (P16581 whole entry, looked up): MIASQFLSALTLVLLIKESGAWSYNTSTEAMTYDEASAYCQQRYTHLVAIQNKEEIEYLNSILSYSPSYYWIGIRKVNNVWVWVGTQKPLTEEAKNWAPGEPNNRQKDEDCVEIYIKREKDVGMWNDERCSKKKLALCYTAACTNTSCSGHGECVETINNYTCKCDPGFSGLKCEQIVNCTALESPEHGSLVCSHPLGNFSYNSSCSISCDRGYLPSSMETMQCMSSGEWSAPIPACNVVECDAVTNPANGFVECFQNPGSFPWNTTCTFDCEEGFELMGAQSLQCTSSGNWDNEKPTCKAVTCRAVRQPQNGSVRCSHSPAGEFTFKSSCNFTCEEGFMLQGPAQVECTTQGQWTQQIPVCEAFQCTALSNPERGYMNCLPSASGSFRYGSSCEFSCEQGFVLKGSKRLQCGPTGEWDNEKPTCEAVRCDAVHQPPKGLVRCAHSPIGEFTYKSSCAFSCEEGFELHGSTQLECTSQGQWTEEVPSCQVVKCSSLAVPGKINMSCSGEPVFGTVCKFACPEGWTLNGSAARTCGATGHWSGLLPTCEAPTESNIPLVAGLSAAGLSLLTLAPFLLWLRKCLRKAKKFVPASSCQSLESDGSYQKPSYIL
smiles,measurement,setting,value
C=CC(=O)OCC(CC)(COC(=O)C=C)COC(=O)C=C,AC50,"CD69, CD69 (gene 969)",2.3 µM (active)
same,AC50,[1],2.6 µM (active)
same,AC50,[2],1.36 µM (active)
same,AC50,[3],3.36 µM (active)
same,AC50,[4],1.7 µM (active)
same,AC50,[5],0.587 µM (active)
same,AC50,[6],3.38 µM (active)
Nc1ccc(Cl)cc1,outcome,"CD69, CD69 (gene 969)",inactive
same,outcome,[1],inactive
same,outcome,[2],inactive
same,outcome,[3],inactive
same,outcome,[4],inactive
same,outcome,[5],inactive
same,outcome,[6],inactive
O=P1(N(CCCl)CCCl)NCCCO1 (stereo unspecified),outcome,"CD69, CD69 (gene 969)",inactive
same,outcome,[1],inactive
same,outcome,[2],inactive
same,outcome,[7],inactive
same,outcome,[4],inactive
same,outcome,[5],inactive
O=C(O)C(F)(F)C(F)(F)C(=O)O,outcome,"CD69, CD69 (gene 969)",inactive
same,outcome,[1],inactive
same,outcome,[2],inactive
same,outcome,[7],inactive
same,outcome,[4],inactive
same,outcome,[5],inactive
ClC1=C(Cl)C2(Cl)C3C(Cl)C(Cl)CC3C1(Cl)C2(Cl)Cl (stereo unspecified),AC50,"CD69, CD69 (gene 969)",27.5 µM (active)
same,AC50,[1],33.6 µM (active)
same,AC50,[2],32.3 µM (active)
same,AC50,[3],34.4 µM (active)
same,AC50,[4],34.7 µM (active)
same,AC50,[5],7.61 µM (active)
same,AC50,[6],31.1 µM (active)
Nc1cc2c3c(c1)C(c1ccccc1)=N[C@@H](NC(=O)c1cccnc1)C(=O)N3CC2,AC50,"CD69, CD69 (gene 969)",0.837 µM (active)
same,outcome,[1],inactive
same,AC50,[2],1.12 µM (active)
same,outcome,[3],inactive
same,outcome,[4],inactive
same,outcome,[5],inactive
same,outcome,[6],inactive
O=C(O)C(F)(F)OC(F)(F)C(F)(F)OC(F)(F)F,outcome,"CD69, CD69 (gene 969)",inactive
same,outcome,[1],inactive
same,outcome,[2],inactive
same,outcome,[3],inactive
same,outcome,[4],inactive
same,outcome,[5],inactive
same,outcome,[6],inactive
ClC(Cl)(Cl)c1ccccc1,outcome,"CD69, CD69 (gene 969)",inactive
same,outcome,[1],inactive
same,outcome,[2],inactive
same,outcome,[7],inactive
same,outcome,[4],inactive
same,outcome,[5],inactive
CCOP(=S)(OCC)SCS(=O)(=O)CC,outcome,"CD69, CD69 (gene 969)",inactive
same,outcome,[1],inactive
same,outcome,[2],inactive
same,outcome,[7],inactive
same,outcome,[4],inactive
same,outcome,[5],inactive
CCCCc1ccccc1,outcome,"CD69, CD69 (gene 969)",inactive
same,outcome,[1],inactive
same,outcome,[2],inactive
same,outcome,[3],inactive
same,outcome,[4],inactive
same,outcome,[5],inactive
same,outcome,[6],inactive
CCOC(=O)c1ccccc1C(=O)OCC,outcome,"CD69, CD69 (gene 969)",inactive
same,outcome,[1],inactive
same,outcome,[2],inactive
same,outcome,[7],inactive
same,outcome,[4],inactive
same,outcome,[5],inactive
CC(C)(C)c1ccc(O)cc1,outcome,"CD69, CD69 (gene 969)",inactive
same,outcome,[1],inactive
same,outcome,[2],inactive
same,outcome,[3],inactive
same,outcome,[4],inactive
same,outcome,[5],inactive
same,outcome,[6],inactive
CCCCC(CC)COP(=O)(Oc1ccccc1)Oc1ccccc1 (stereo unspecified),AC50,"CD69, CD69 (gene 969)",13.3 µM (active)
same,outcome,[1],inactive
same,AC50,[2],20 µM (active)
same,AC50,[7],20 µM (active)
same,AC50,[4],7.9 µM (active)
same,AC50,[5],20 µM (active)
CCCCN(CCCC)N=O,outcome,"CD69, CD69 (gene 969)",inactive
same,outcome,[1],inactive
same,outcome,[2],inactive
same,outcome,[3],inactive
same,outcome,[4],inactive
same,outcome,[5],inactive
same,outcome,[6],inactive
O=c1ssc(Cl)c1Cl,AC50,"CD69, CD69 (gene 969)",6.02 µM (active)
same,AC50,[1],5.35 µM (active)
same,AC50,[2],4.28 µM (active)
same,AC50,[7],4.21 µM (active)
same,AC50,[4],8.19 µM (active)
same,AC50,[5],1.94 µM (active)
c1cc2c3c(cccc3c1)CC2,outcome,"CD69, CD69 (gene 969)",inactive
same,outcome,[1],inactive
same,outcome,[2],inactive
same,outcome,[7],inactive
same,outcome,[4],inactive
same,outcome,[5],inactive
CC(Cc1ccc(OCC(=O)O)cc1)NCC(O)c1csc(C(F)(F)F)n1 (stereo unspecified),outcome,"CD69, CD69 (gene 969)",inactive
same,outcome,[1],inactive
same,outcome,[2],inactive
same,outcome,[7],inactive
same,outcome,[4],inactive
same,outcome,[5],inactive
CCOP(=S)(OCC)SCSc1ccc(Cl)cc1,AC50,"CD69, CD69 (gene 969)",20 µM (active)
same,AC50,[1],20 µM (active)
same,AC50,[2],20 µM (active)
same,AC50,[7],13 µM (active)
same,AC50,[4],20 µM (active)
same,AC50,[5],14.2 µM (active)
same,outcome,[6],inactive
OCC1CO1 (stereo unspecified),outcome,"CD69, CD69 (gene 969)",inactive
same,outcome,[1],inactive
same,outcome,[3],inactive
same,outcome,[7],inactive
same,outcome,[4],inactive
same,outcome,[5],inactive
COP(N)(=S)OC,outcome,"CD69, CD69 (gene 969)",inactive
same,outcome,[1],inactive
same,outcome,[2],inactive
same,outcome,[7],inactive
same,outcome,[4],inactive
same,outcome,[5],inactive
same,outcome,[6],inactive
c1nc[nH]n1,outcome,"CD69, CD69 (gene 969)",inactive
same,outcome,[1],inactive
same,outcome,[2],inactive
same,outcome,[4],inactive
same,outcome,[5],inactive
COCCOCCO,outcome,"CD69, CD69 (gene 969)",inactive
same,outcome,[1],inactive
same,outcome,[2],inactive
same,outcome,[4],inactive
same,outcome,[5],inactive
same,outcome,[6],inactive
